Data published in PubChem BioAssay (Tox21).
A number with no mark means an inactive call. Records with an inconclusive call do not appear. Entries that show only a call come without a potency. The source made the active and inactive calls. Unless noted, the call rests on the fitted dose curve.

Tests used:
[1] = Nuclear factor erythroid 2-related factor 2/antioxidant responsive element (Nrf2/ARE) small molecule agonists: qHTS cell viability counter screen in human keratinocytes (AID 1919968; active means well fitted curve in the direction sought with a large enough effect in the repeat runs; an effect the other way counts as inactive or inconclusive; further: nearly all actives have a fitted effect of over 55% in size; further: potency means the concentration at half of the fitted maximal effect)
How it was run: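 Cells of the KeratinoSens line were plated at 1,500 per well and left for 5 h before compound transfer from DMSO stocks. After a 23 h incubation (37 C, 5% CO2), CellTiter-Fluor was added. Signal was taken as fluorescence intensity 1 h later.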

[2] = Nuclear factor erythroid 2-related factor 2/antioxidant responsive element (Nrf2/ARE) small molecule agonists: luciferase reporter gene qHTS assay in human keratinocytes (AID 1919969); further: nearly all actives have a fitted effect of over 35% in size
[3] = target: Gonadotropin-releasing hormone receptor (Homo sapiens) (UniProt P30968); experiment: Human gonadotropin-releasing hormone receptor (GnRHR) small molecule agonists, calcium flux assay in GnRHR-HEK293 cells (AID 1920063); further: nearly all actives have a fitted effect of over 35% in size
How it was run: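 Compounds dissolved in DMSO are pin-transferred onto dye-loaded GnRHR-HEK293 cells, which were seeded 18 h before at 37 C/5% CO2. Calcium signal is read as fluorescence intensity at 1 s intervals for 3 min.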

[4] = target: KiSS-1 receptor (Homo sapiens) (UniProt Q969F8); experiment: Human kisspeptin (KISS1R) small molecule agonists, calcium flux assay in KISS1R-HEK293 cells (AID 1920064; active means well fitted curve in the direction sought with a large enough effect in the repeat runs; an effect the other way counts as inactive or inconclusive)
How it was run: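 Cell line: HEK293, stable human KISS1R. Dye loading 1 h at 37 C after 18 h culture. Read: kinetic fluorescence, 480/540 nm, 3 min at 1 s intervals.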

[5] = G protein-coupled receptor (GPCR) small molecule agonists, calcium flux assay: HEK293 wild type cell line counter screen (AID 1920065)
How it was run: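 Tox21 10K compounds, 15 concentrations each in triplicate, pin-transferred in DMSO onto dye-loaded cells; kinetic read at 480/540 nm for 3 min, 1 s intervals.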

[6] = p53 small molecule agonists, cell-based qHTS assay with human liver microsomes: qHTS cell viability counter screen (AID 1963579); further: nearly all actives have a fitted effect of over 45% in size; further: potency means the concentration at half of the fitted maximal effect
How it was run: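 In this multiplexed counter screen, the reporter plates were subsequently treated with CellTiter-Glo so that cell viability, reflected by luminescence, could be recorded for p53RE-bla cells dosed 16 h with compounds under microsomal activation (HLM and NADPH).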

[7] = p53 small molecule agonists, cell-based qHTS assay: qHTS cell viability counter screen (AID 1963581); further: nearly all actives have a fitted effect of over 45% in size; further: potency means the concentration at half of the fitted maximal effect
How it was run: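 ATP content measured by luminescence in HCT-116 p53RE-bla cells treated 16 h at 37 C, same wells as the reporter screen.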

[8] = target: 5-hydroxytryptamine receptor 2A (Homo sapiens) (UniProt P28223); experiment: 5-hydroxytryptamine receptor 2A (HTR2A) small molecule antagonists, cell-based qHTS assay (AID 1963586); further: nearly all actives have a fitted effect of over 45% in size
How it was run: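 CHO cells stably expressing human HTR2A were plated for 18 h at 37 C, then loaded with calcium dye for 1 h. Compounds were preincubated 5 min at room temperature before DOI (4 nM solution) was added. Kinetic fluorescence was read for 3 min.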

[9] = target: 5-hydroxytryptamine receptor 2A (Homo sapiens) (UniProt P28223); experiment: 5-hydroxytryptamine receptor 2A (HTR2A) small molecule agonists, cell-based qHTS assay (AID 1963587); further: nearly all actives have a fitted effect of over 30% in size
How it was run: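 HTR2A-CHO cells, plated 18 h at 37 C/5% CO2, dye-loaded 1 h at 37 C; compounds in DMSO added by pin tool (agonist mode). Intracellular calcium flux read as kinetic fluorescence on FDSS over 2 min at 1 s intervals.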

[10] = target: Muscarinic acetylcholine receptor M1 (Homo sapiens) (UniProt P11229); experiment: Cholinergic receptor muscarinic 1 (CHRM1) small molecule antagonists, cell-based qHTS assay (AID 1963588); further: nearly all actives have a fitted effect of over 40% in size
How it was run: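 Compounds were tested at 15 concentrations in three independent runs. Dye-loaded CHRM1-CHO cells were exposed 5 min at room temperature before stimulation by acetylcholine added at 50nM. Intracellular calcium was read kinetically on FDSS for 3 min.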

[11] = target: Muscarinic acetylcholine receptor M1 (Homo sapiens) (UniProt P11229); experiment: Cholinergic receptor muscarinic 1 (CHRM1) small molecule agonists, cell-based qHTS assay (AID 1963589); further: nearly all actives have a fitted effect of over 35% in size
How it was run: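 Homogeneous fluorescence calcium flux, agonist mode. Human M1-expressing CHO cells; compound dosed at 15 concentrations, three independent runs; signal sampled every 1 sec.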

[12] = target: Beta-2 adrenergic receptor (Homo sapiens) (UniProt P07550); experiment: Adrenergic beta2 receptor (ADRB2) small molecule antagonists, cell-based qHTS assay (AID 1963592); further: series mostly up to about 92 µM; nearly all actives have a fitted effect of over 50% in size
How it was run: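 Assay format: CHO-ADRB2 cells, 18-20hr seeding at 37C/5% CO2, then compound plus 1nM isoproterenol agonist mix for 0.5hr RT. Homogeneous time-resolved fluorescence cAMP detection after 1hr, expressed as 665/615 nm ratio.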

[13] = target: D(2) dopamine receptor (Homo sapiens) (UniProt P14416); experiment: Dopamine D2 receptor (DRD2) small molecule antagonists, cell-based qHTS assay (AID 1963595; active means well fitted inhibition curve with a large enough effect in the signal ratio in the repeat runs, with a control signal flat; the % refers to the signal ratio; further: potency means the concentration at half of the fitted maximal effect)
How it was run: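 DRD2-HEK293; 0.1 mM Ro20-1724; cpd 10 min RT; NKH477 200 nM + quinpirole 12 nM, 30 min RT; HTRF cAMP (cAMP-d2/anti-cAMP cryptate), 665/620 nm ratio after 1 h.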

[14] = p53 small molecule agonists, cell-based qHTS assay with rat liver microsomes: qHTS cell viability counter screen (AID 1963580); further: nearly all actives have a fitted effect of over 45% in size
How it was run: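 Counter screen for cytotoxicity under metabolic activation: rat liver microsomes and NADPH, 0.5 mg/mL final each, added with compounds to p53RE-bla HCT-116 cells; 16 h at 37 C, then ATP luminescence read.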

[15] = cAMP Responsive Elements (CRE) small molecule agonists, cell-based qHTS assay (AID 1963590)
How it was run: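 HEK 293T cells stably bearing CRE-bla were plated at 2,000 cells per well and rested 18 h. Compounds, positive controls or DMSO were added for 3 h at 37 C. LiveBLAzer B/G substrate was then loaded for 2 h at room temperature.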

[16] = cAMP Responsive Elements (CRE) small molecule antagonists, cell-based qHTS assay (AID 1963591; active means well fitted inhibition curve with a large enough effect in the signal ratio in the repeat runs, not every such curve was filed as active; the % refers to the signal ratio)
How it was run: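 First, CRE-bla HEK293T cells settled 18 h at 37 C. Next, compound and 0.25 uM final NKH477 were applied for 3 h. Last, LiveBLAzer B/G substrate was loaded for 2 h at room temperature.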

[17] = target: D(2) dopamine receptor (Homo sapiens) (UniProt P14416); experiment: Dopamine D2 receptor (DRD2) small molecule agonists, cell-based qHTS assay (AID 1963594); further: nearly all actives have a fitted effect of over 35% in size
How it was run: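 HEK293 cells stably expressing DRD2 were cultured 24 h at 37 C, then given Ro20-1724 (0.1 mM final) and compounds for 10 min at room temperature. NKH477 (200nM) was then added for 30 min. cAMP was read by HTRF.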

[18] = target: Beta-2 adrenergic receptor (Homo sapiens) (UniProt P07550); experiment: Adrenergic beta2 receptor (ADRB2) small molecule agonists, cell-based qHTS assay (AID 1963593);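 further: CHO cells stably overexpressing human ADRB2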
How it was run: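 CHO cells stably over-expressing ADRB2 were plated overnight at 37C, then dosed with compounds plus a stimulation mix containing 100uM IBMX and 25uM Ro-20-1724 for 0.5hr at room temperature. cAMP was measured by HTRF competition, 1hr.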

Sequence of KiSS-1 receptor (Homo sapiens) (Q969F8 whole entry, looked up): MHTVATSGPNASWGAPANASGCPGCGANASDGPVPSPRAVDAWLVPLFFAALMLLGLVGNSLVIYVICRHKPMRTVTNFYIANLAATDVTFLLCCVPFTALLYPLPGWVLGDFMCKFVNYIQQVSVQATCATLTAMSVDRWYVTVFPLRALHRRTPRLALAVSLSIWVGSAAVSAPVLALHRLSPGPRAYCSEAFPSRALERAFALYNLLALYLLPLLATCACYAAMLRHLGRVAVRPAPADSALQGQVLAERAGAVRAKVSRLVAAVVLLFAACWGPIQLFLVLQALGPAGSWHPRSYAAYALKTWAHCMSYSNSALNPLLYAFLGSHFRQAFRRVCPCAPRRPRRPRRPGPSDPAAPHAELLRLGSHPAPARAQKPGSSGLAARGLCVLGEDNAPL
Sequence of Gonadotropin-releasing hormone receptor (Homo sapiens) (P30968 whole entry, looked up): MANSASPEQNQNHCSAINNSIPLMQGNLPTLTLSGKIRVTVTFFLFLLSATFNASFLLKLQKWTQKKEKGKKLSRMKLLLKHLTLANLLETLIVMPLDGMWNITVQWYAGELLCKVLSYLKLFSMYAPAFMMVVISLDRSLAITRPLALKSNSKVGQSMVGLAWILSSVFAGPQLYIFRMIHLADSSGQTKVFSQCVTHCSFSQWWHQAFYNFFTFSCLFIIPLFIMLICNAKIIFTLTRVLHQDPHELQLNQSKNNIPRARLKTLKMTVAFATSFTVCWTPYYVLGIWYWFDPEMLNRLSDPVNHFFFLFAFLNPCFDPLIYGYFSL
Sequence of D(2) dopamine receptor (Homo sapiens) (P14416 whole entry, looked up): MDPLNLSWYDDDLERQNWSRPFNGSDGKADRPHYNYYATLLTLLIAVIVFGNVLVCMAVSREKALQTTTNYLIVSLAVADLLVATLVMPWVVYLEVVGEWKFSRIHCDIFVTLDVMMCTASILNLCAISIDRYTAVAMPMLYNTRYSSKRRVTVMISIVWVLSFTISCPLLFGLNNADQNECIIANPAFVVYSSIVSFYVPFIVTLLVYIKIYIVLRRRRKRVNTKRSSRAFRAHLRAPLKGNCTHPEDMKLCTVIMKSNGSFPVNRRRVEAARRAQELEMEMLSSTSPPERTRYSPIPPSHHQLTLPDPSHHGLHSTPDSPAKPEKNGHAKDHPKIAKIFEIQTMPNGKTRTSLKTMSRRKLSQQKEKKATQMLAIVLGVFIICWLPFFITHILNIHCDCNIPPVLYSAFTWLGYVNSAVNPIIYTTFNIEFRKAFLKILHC
Sequence of Muscarinic acetylcholine receptor M1 (Homo sapiens) (P11229 whole entry, looked up): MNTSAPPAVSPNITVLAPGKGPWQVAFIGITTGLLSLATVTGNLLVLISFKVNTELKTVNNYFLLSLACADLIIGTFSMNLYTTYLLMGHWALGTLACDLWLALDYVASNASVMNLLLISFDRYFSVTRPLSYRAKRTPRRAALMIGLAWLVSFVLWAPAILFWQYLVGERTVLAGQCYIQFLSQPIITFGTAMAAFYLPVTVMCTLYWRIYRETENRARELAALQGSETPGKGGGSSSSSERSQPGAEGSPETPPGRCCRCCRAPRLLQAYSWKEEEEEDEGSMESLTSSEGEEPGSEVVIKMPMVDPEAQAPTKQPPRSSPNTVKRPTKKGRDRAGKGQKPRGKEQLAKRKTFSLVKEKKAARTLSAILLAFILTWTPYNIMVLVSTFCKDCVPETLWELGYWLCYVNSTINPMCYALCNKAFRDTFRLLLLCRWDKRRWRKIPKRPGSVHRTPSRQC
Sequence of Beta-2 adrenergic receptor (Homo sapiens) (P07550 whole entry, looked up): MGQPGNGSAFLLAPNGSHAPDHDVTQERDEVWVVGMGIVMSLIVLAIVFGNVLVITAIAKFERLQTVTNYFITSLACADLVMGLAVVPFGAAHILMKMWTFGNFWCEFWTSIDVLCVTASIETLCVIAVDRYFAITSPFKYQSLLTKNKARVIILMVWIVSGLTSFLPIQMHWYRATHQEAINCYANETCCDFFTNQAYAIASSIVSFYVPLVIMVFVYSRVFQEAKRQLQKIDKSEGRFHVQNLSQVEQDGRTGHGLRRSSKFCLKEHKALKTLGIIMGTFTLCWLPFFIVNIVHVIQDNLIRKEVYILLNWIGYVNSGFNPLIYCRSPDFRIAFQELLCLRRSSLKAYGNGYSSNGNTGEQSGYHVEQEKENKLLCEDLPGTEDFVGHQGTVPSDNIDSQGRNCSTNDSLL
Sequence of 5-hydroxytryptamine receptor 2A (Homo sapiens) (P28223 whole entry, looked up): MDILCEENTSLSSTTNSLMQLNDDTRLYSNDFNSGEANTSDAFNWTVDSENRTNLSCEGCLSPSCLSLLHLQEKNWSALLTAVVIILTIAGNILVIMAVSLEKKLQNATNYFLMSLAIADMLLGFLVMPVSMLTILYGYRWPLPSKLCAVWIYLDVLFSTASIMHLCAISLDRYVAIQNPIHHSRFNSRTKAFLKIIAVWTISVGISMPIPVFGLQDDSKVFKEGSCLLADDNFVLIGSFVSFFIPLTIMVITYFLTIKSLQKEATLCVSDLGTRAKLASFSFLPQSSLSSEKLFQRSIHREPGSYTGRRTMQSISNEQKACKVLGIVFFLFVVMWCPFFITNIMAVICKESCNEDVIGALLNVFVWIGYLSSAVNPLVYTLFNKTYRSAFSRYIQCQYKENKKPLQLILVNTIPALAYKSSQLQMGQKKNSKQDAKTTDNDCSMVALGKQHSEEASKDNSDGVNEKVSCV

Row | Structure (SMILES) | Potency [1] | Potency [2] | Potency [3] | Potency [4] | Potency [5] | Potency [6] | Potency [7] | Potency [8] | Potency [9] | Potency [10] | Potency [11] | Potency [12] | Potency [13] | Potency [14] | Potency [15] | Potency [16] | Potency [17] | Potency [18]
1 | Oc1cc2ccccc2c2ccccc12 | 13.7 µM (active) | inactive | inactive | inactive | inactive | 10.2 µM (active) | 10.2 µM (active) | inactive | inactive | inactive | inactive | inactive | 30.6 µM (active) |  |  |  |  | 
2 | CO/N=C(/C(=O)N[C@@H]1C(=O)N2C(C(=O)[O-])=C(C[n+]3ccn4ncccc43)CS[C@H]12)c1nsc(N)n1 | inactive | inactive | inactive | inactive | inactive |  | inactive | inactive | inactive | inactive | inactive | inactive | inactive | inactive | inactive | inactive | inactive | 
3 | Cc1c(O)cccc1O | inactive | inactive | inactive | inactive | inactive | inactive | inactive | inactive | inactive | inactive | inactive | inactive | inactive |  | inactive | inactive | inactive | inactive
4 | C=CC(=C)CCCC(C)(C)OC(C)=O | inactive | inactive | inactive | inactive | inactive | inactive | inactive | inactive | inactive | inactive | inactive | inactive | inactive |  | inactive |  | inactive | inactive
5 | O=C(O)c1ccccc1-c1ccc(C(F)(F)F)cc1 | inactive | inactive | inactive | inactive | inactive |  | inactive | inactive | inactive | inactive | inactive | inactive | inactive | inactive | inactive | inactive |  | inactive
6 | CC1=C(O)C(=O)CO1 | inactive | inactive | inactive | inactive | inactive |  | inactive | inactive | inactive | inactive | inactive | inactive | inactive | inactive | inactive | inactive | inactive | inactive
7 | COc1nccnc1NS(=O)(=O)c1ccc(N)cc1 | inactive | inactive | inactive | inactive | inactive | inactive | inactive | inactive | inactive | inactive | inactive | inactive | inactive |  | inactive | inactive | inactive | inactive
8 | N[C@@H]1CONC1=O | inactive | inactive | inactive | inactive | inactive | inactive | inactive | inactive | inactive | inactive | inactive | inactive | inactive |  | inactive | inactive | inactive | inactive
9 | CC(=O)N(CC(O)CO)c1c(I)c(C(=O)NCCO)c(I)c(C(=O)NCC(O)CO)c1I (stereo unspecified) | inactive | inactive | inactive | inactive | inactive |  | inactive | inactive | inactive | inactive | inactive | inactive | inactive | inactive | inactive | inactive |  | inactive
10 | COC(=O)CCS | inactive | inactive | inactive | inactive | inactive |  | inactive | inactive | inactive | inactive | inactive | inactive |  | inactive | inactive | inactive | inactive | 
11 | CCOC(=O)C1=NN(c2ccccc2)C(=O)C1 | inactive | inactive | inactive | inactive | inactive | inactive | inactive | inactive | inactive |  | inactive | inactive |  |  | inactive | inactive | inactive | 
12 | CC(=O)NNC(C)=O | inactive | inactive | inactive | inactive | inactive |  | inactive | inactive | inactive | inactive | inactive | inactive | inactive | inactive | inactive | inactive | inactive | inactive
